Measured values from ChEMBL document CHEMBL3988442, “University of Dundee, Small-Polar-MMV Screening Library” (2021).
The whole screen tested about 48,000 compounds, of which about 13,000 (27%) showed an effect of 50% or more. The list shows a part of the results.

System: Wolbachia pipientis
Test: Anti-Wolbachia Cell-Based Screen
Format: functional
Design: scale not given: in the data most compounds retested in dose-response had high values
Conditions: 5 µM

Row | Compound | Percent Effect [%]
1 | O=C(O)C(F)(F)F.O=C(O)C(F)(F)F.c1ccc(O[C@@H]2CO[C@@]3(CCCN(CC4CCOCC4)C3)C2)nc1 | -10.07
2 | Cc1ccc(CC(=O)N2CCN(C(C)c3ccccc3F)CC2)cn1 (centres undefined) | 7.645
3 | O=S(=O)(NC[C@H]1C[C@@H]2CCN1C[C@@H]2CN1CCCC1)c1ccc(Cl)cc1 | 14.89
4 | CC[C@H](N)Cn1nc(-c2cccs2)oc1=O.Cl | -4.464
5 | O=C(O)C(F)(F)F.O=C(O)C(F)(F)F.O=C1[C@H]2CN(Cc3ccncc3)C[C@H]2CN1c1cncnc1 | -1.722
6 | Cc1cccc(-c2ncc(CNC(C)Cc3ccncc3)cn2)c1 (centres undefined) | -2.738
7 | Cc1ccc(C(=O)N2CC[C@H]3[C@H]2CCN3CC2CCOCC2)cn1 | 4.595
8 | Cc1cccc(CN2C(=O)CC[C@H]3[C@@H]2CCN3CC(=O)N(C)C)n1.O=C(O)C(F)(F)F.O=C(O)C(F)(F)F | 6.381
9 | Cc1noc(C)c1C(=O)N1CCOC2(COCCN(C(C)C)C2)C1.O=C(O)C(F)(F)F (centres undefined) | 90.48
10 | O=C(c1ccc2c(c1)COC2)N1CCC(Nc2ccccc2)CC1 | 5.047
11 | CC(C)CNC(=O)[C@H]1C[C@@H]2CN(Cc3cccnc3)C[C@H]1O2.O=C(O)C(F)(F)F.O=C(O)C(F)(F)F | 1.995
12 | CCC(O)CN1CCN(C(=O)Cc2ccc(OC)cc2OC)CC1 (centres undefined) | 102.8
13 | Cn1nc(CN2CCCCC(N)C2)c2c(Cl)cccc21 (centres undefined) | -4.304
14 | CCN(CC)C(=O)C1CCC2(CCNCC2)O1.Cl (centres undefined) | -5.53
15 | CCOC(=O)N1CCCC2(CCCNC2)C1.Cl (centres undefined) | -10.87
16 | Cc1csc(CN2CC[C@H]3C[C@H](c4ccncn4)O[C@@H]3C2)n1 | 0.9996
17 | CCN1CC(=O)NCC12CCN(C(=O)c1ccno1)C2.O=C(O)C(F)(F)F (centres undefined) | -6.47
18 | CCS(=O)(=O)N1CCN(C)c2ncccc2C1 | 97.89
19 | Cc1cc(N(C)C)nc(C2CCCNC2)n1.Cl (centres undefined) | 130.2
20 | Cc1noc(C)c1CN1C[C@H](OCC2CC2)[C@H]2COC[C@H]21.O=C(O)C(F)(F)F | -11.17
21 | COC(=O)N1CC2(CCNCC2)c2cc(Cl)ccc21.Cl | 101.7
22 | Cc1ncc2c(c1CNC(=O)C1(C)CC1)CCNC2 | -5.654

Row | Compound | Percent Effect [%]
23 | COCCN1CCOCC2(C1)CN(C(=O)c1conc1C)CCO2.O=C(O)C(F)(F)F (centres undefined) | 91.15
24 | CC(C)OCCNC1(c2ccc(Cl)cc2)CCOCC1 | 3.7
25 | O=C(O)C(F)(F)F.O=C(O)C(F)(F)F.O=C1NCC[C@]12CN(Cc1ccncc1)C[C@H]2c1ccccc1 | 4.919
26 | CN1CCN2C[C@@H](CO)[C@H](c3ccccc3)[C@H]2C1 | 108.7
27 | Cc1cccc(CN2C[C@@H]3OCCN(c4cnccn4)[C@@H]3C2)n1.O=C(O)C(F)(F)F | -8.161
28 | CC(C)=CCN1CCN(C(=O)COc2ccccc2)[C@H]2CS(=O)(=O)C[C@H]21 | -38.59
29 | Cc1nn(CCNC(C)Cn2cncn2)c(C)c1Cl (centres undefined) | -0.5097
30 | O=C(O)C(F)(F)F.O=C(O)C(F)(F)F.c1ccc(CN2CC[C@H]3CO[C@H](CNc4ncccn4)[C@H]3C2)cc1 | 109.8
31 | COC(=O)c1ccc(C2SCC(=O)Nc3ccsc32)cc1 (centres undefined) | -2.415
32 | COc1cc(N2C[C@H]3CCN(CCN4CCCC4)C[C@H]3C2)ncn1.O=C(O)C(F)(F)F.O=C(O)C(F)(F)F | -9.875
33 | Cn1cc(CN2CCC[C@]3(C[C@@H](Oc4ccccn4)CO3)C2)cn1.O=C(O)C(F)(F)F.O=C(O)C(F)(F)F | 98.39
34 | c1cc(CN2CC[C@H]3C[C@H](c4nc(C5CC5)cs4)O[C@@H]3C2)ccn1 | 0.1706
35 | CN1CCN([C@H]2COC[C@@H]3CN(Cc4cccnc4)C[C@@H]32)CC1 | 3.012
36 | Cl.Cl.Cn1ccc(CN2CCOCC23CCNCC3)n1 | -7.915
37 | CCN1CCC2(CC1)C(=O)Nc1ccc(C(=O)NC)cc12.O=C(O)C(F)(F)F | 117.8
38 | Cc1ccc(C(=O)N2C[C@@H]3CCCO[C@@H]3[C@H](N3CCCC3)C2)cn1.O=C(O)C(F)(F)F.O=C(O)C(F)(F)F | -21.68
39 | CS(=O)(=O)N[C@@H]1CN(Cc2ccncc2)C[C@@H]2CCCO[C@@H]21.O=C(O)C(F)(F)F.O=C(O)C(F)(F)F | -0.6746
40 | c1ccc(CCN2C[C@@H]3OCCN(c4ncccn4)[C@@H]3C2)cc1 | 21.57
41 | Cc1ncsc1CN1CC[C@H]2C[C@H](c3ccncn3)O[C@@H]2C1 | -3.058
42 | COCCN1CCO[C@H]2CN(Cc3cccc(C)n3)C[C@H]21.O=C(O)C(F)(F)F.O=C(O)C(F)(F)F | 106.4
43 | COCCN(C)C(C)Cc1ccccc1OC (centres undefined) | -4.833
44 | COc1ccccc1CC(C)N(C)CCS(C)(=O)=O (centres undefined) | -4.195
